Data on 56 compounds can be found in PubChem BioAssay AID1851 (National Center for Advancing Translational Sciences (NCATS), 2009).

Out of some 16,000 compounds screened, about 5,700 (36%) were called active. About 24% were inconclusive and are not listed. Calls come from the whole dose curve; as a rule, active = well fitted curve in the direction sought with a large enough effect; inconclusive = small, poorly fitted or top-dose-only effect, or effect the other way; inactive = no such curve, though single readings can be large or run the other way. This is one part of the list.
% is set by controls: 0 for no effect and ±100 for the full control effect.

Cytochrome P450 1A2 (Homo sapiens), sequence (P05177 whole entry, looked up): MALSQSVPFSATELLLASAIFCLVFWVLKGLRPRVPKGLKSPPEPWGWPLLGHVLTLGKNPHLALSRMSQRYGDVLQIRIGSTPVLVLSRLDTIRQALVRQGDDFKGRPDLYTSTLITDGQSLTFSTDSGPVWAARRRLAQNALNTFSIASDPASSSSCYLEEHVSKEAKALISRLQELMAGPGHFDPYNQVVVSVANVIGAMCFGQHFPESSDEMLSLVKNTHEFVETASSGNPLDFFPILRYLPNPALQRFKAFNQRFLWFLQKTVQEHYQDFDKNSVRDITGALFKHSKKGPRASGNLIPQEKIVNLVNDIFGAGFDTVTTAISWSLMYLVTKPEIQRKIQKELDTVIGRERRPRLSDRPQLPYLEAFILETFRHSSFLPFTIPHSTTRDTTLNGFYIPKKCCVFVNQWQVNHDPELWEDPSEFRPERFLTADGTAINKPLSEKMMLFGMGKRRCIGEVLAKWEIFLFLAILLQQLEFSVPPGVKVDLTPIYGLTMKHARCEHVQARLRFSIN

This assay has as its target Cytochrome P450 1A2 (Homo sapiens) (UniProt P05177). The assay can be described thus: Cytochrome panel assay with activity outcomes. To be noted: recombinant CYP, pro-luciferin dealkylation, luminescence, p450-cyp1a2; series mostly up to 57.1 µM; activity, negative = inhibition: at the top concentration.
Broadly, the AC50 is the concentration giving half of the maximal activity seen. Take `Ic1cncc(OC[C@@H]2CCN2)c1`: the AC50 was 398 nM (active).
On the same count and under the same terms, the value for `COc1ccc2c(c[n+](C)c3c4cc5c(cc4ccc23)OCO5)c1OC` was 10000 nM (active).
Regarding `CCC(=O)O[C@@](Cc1ccccc1)(c1ccccc1)[C@@H](C)CN(C)C`, the activity, negative = inhibition was -8.18% [at 25.6 µM] (inactive).
Take `CCOC(=O)[C@@H]1[C@@H]2c3ccccc3-c3ccccc3[C@H]2C[C@H]1O`: the half-maximal activity concentration (AC50) is 631 nM (active).
Regarding `O=C1c2ccccc2-c2cc([N+](=O)[O-])c([N+](=O)[O-])cc21`, the AC50 is 251 nM (active).
Consider `CC(=O)c1ccc2c(c1)N(CCCN(C)C)c1ccccc1S2`, for which the concentration at half-maximal activity (AC50) is 1580 nM (active).
As for `NCCc1ccc(O)cc1`, the “activity, negative = inhibition” value was -14.6% (inactive).
As to `CC(=Nc1c(C)n(C)n(-c2ccccc2)c1=O)c1c(O)n(Cc2ccccc2)c(=O)[nH]c1=O`, the “activity, negative = inhibition” value was -6.48% (inactive).
As for `C[C@@H]1CC[C@@H]2N(C1)C[C@H]1[C@@](O)([C@H](O)C[C@]3(O)[C@H]4CC[C@H]5[C@]6(O)O[C@]4(C[C@]13O)[C@@]5(C)CC[C@@H]6O)[C@@]2(C)O`, the “activity, negative = inhibition” value is -15.8% [at 11.4 µM] (inactive).
For `NS(=O)(=O)c1cc([C@@]2(O)NC(=O)c3ccccc32)ccc1Cl`, the “activity, negative = inhibition” value is -4.19% [at 25.6 µM] (inactive).
With `O=NN(Cc1ccc(Cl)cc1)[C@@H](C(=O)O)c1ccccc1`, the AC50 is 5010 nM (active).
`NC1=Nc2ccccc2Oc2ccccc21`: the AC50 was 12600 nM (active).
In the case of `CC1=C2C(=O)[C@@H]3[C@@H](CC=C4C[C@@H](O)CC[C@@]43C)[C@H]2CC[C@@]12O[C@H]1C[C@H](C)CN[C@H]1[C@@H]2C`, the “activity, negative = inhibition” value is -16.8% [at 11.4 µM] (inactive).
As to `Nc1ccc(S(=O)(=O)c2ccc(NCN3C(=O)NC(=O)C(=O)C3=O)cc2)cc1`, the activity, negative = inhibition was -12.8% [at 11.4 µM] (inactive).
Regarding `CN(N=O)C(=O)N[C@H]1C(O)OC(CO)[C@@H](O)[C@H]1O` (stereo partly specified), the “activity, negative = inhibition” value is -13.1% (inactive).
As for `COC(=O)c1cc2c(cn1)[nH]c1ccccc12`, the concentration at half-maximal activity (AC50) is 631 nM (active).
For `C[C@@]12CC[C@H]3[C@@H](CCC4=CC(=O)CC[C@]43C)[C@H]1CC[C@H]2C(=O)CO`, the “activity, negative = inhibition” value is -5.66% [at 25.6 µM] (inactive).
The same measure, in the same setting: next, `COc1ccc(C(=O)OC2C[C@H]3CC[C@@H](C2)N3C)cc1OC` (stereo partly specified): -6.56% [at 25.6 µM] (inactive); `C[N+]1([O-])[C@@H]2CC[C@H]1CC(OC(=O)[C@@H](CO)c1ccccc1)C2` (stereo partly specified): 0.733% [at 25.6 µM] (inactive).
Take `Nc1nc(N)c(N=Nc2ccc([As](=O)(O)O)cc2)c(=O)[nH]1`: the “activity, negative = inhibition” value is -14.9% [at 2.29 µM] (inactive).
Turning to `O=C(Oc1ccccc1)N1CCC2(CC1)CN(C(c1ccccc1)c1ccccc1)C2`, the “activity, negative = inhibition” value was -14.2% (inactive).
Consider `COC(=O)Nc1nc2ccc(C(=O)c3cccs3)cc2[nH]1`, for which the AC50 is 1580 nM (active).
As for `COc1cc(CNC(=O)CCCC/C=C\C(C)C)ccc1O`, the concentration at half-maximal activity (AC50) was 1580 nM (active).
As to `NP(N)(=O)NC(=O)c1ccc(F)cc1`, the “activity, negative = inhibition” value is -12% (inactive).
Turning to `CCCn1c(C)c(C(=O)c2cccc3ccccc23)c2ccccc21`, the AC50 was 2000 nM (active).
With `CN(C)C=C1C(=O)N(C2CCCCC2)C(=O)N(C2CCCCC2)C1=O`, the “activity, negative = inhibition” value was -7.85% (inactive).
For the compound `CC(C)c1ccc2c(c1)c(SC(C)(C)C)c(CC(C)(C)C(=O)O)n2Cc1ccc(Cl)cc1`, the concentration at half-maximal activity (AC50) was 25100 nM (active).
Turning to `COc1ccc2[nH]cc(C3=CCNCC3)c2c1`, the concentration at half-maximal activity (AC50) was 251 nM (active).
For `CN[C@H](Cc1ccccc1)c1cccc(OC)c1O`, the activity, negative = inhibition was -11.6% [at 11.4 µM] (inactive).
With `O=C(O)C[C@H]1NCc2cc3ccccc3nc21`, the “activity, negative = inhibition” value was -4.93% [at 2.29 µM] (inactive).
Consider `NC(CCl)=N[C@H]1CN2CCC1CC2`, for which the activity, negative = inhibition was -4.08% [at 11.4 µM] (inactive).
Take `CO[C@H]1[C@H](O)[C@H](O[C@@H]2[C@H](Oc3cccc4c(O)c5c(=O)oc6ccc(C)c7c(=O)oc(c34)c5c67)O[C@@H](C)[C@H](O)[C@H]2O)O[C@@H](C)[C@@H]1O`: the “activity, negative = inhibition” value was -16.6% [at 11.4 µM] (inactive).
Regarding `CCCCCC[C@H]1C(=O)O[C@H](C)[C@H](NC(=O)c2cccc(NC=O)c2O)C(=O)O[C@@H](C)[C@H]1OC(=O)CC(C)C`, the activity, negative = inhibition is -17.2% [at 25.6 µM] (inactive).
On to `CN1[C@H]2CC(=O)C[C@@H]1[C@@H](O)C2`, for which the “activity, negative = inhibition” value was -6.99% [at 25.6 µM] (inactive).
As to `CCCn1c(C)c(C(=O)c2ccc3ccccc3c2)c2ccccc21`, the concentration at half-maximal activity (AC50) is 6310 nM (active).
For `CCCCC1(CCCC)C(=O)NC(=Nc2cccc(C)c2)NC1=O`, the “activity, negative = inhibition” value is -9.88% (inactive).
Regarding `COc1ccc2c(c1)CN([C@H](C)[C@@H]1CC[C@@H]3[C@H]4CC[C@H]5C[C@@H](O)CC[C@@]5(C)[C@H]4CC[C@]31C)CO2`, the activity, negative = inhibition was -17.9% [at 2.29 µM] (inactive).
With `COc1ccccc1CN1CCCC2(CCN(C(=O)Oc3ccccc3)CC2)C1`, the “activity, negative = inhibition” value was -16.8% (inactive).
Regarding `CC[C@H](C(=O)[C@H](C)[C@H](O)[C@H](C)CCc1ccc(C)c(O)c1C(=O)O)[C@H]1O[C@](CC)([C@@H]2CC[C@@](O)(CC)[C@H](C)O2)C[C@H]1C`, the “activity, negative = inhibition” value was 1.36% [at 25.6 µM] (inactive).
For `CC[C@@H]1CN2CCc3cc(OC)c(OC)cc3[C@H]2C[C@@H]1C[C@@H]1NCCc2cc(O)c(OC)cc21`, the activity, negative = inhibition was -7.35% [at 25.6 µM] (inactive).
As to `C[N+]1(C)[C@@H]2CC(OC(=O)[C@@H](CO)c3ccccc3)C[C@@H]1[C@H]1O[C@H]12` (stereo partly specified), the activity, negative = inhibition is -22.8% [at 11.4 µM] (inactive).
For `N[C@@H]1C=CC=C(C(=O)O)C1`, the “activity, negative = inhibition” value is -6.11% (inactive).
Turning to `NC[C@H](CS(=O)(=O)O)c1ccc(Cl)cc1`, the “activity, negative = inhibition” value is -14.4% (inactive).
`CC(C)(C)NC[C@H](O)c1ccccc1Cl`: the “activity, negative = inhibition” value is -1.39% (inactive).
Still for that read-out and setting: the value for `NCC1(CC(=O)O)CCCCC1` was -2.98% [at 25.6 µM] (inactive); that for `CN1C(=O)c2ccccc2Sc2ccc(C(=O)N3CCC4(CC3)OCCO4)cc21` was -18.4% (inactive).
On the same count and under the same terms, next, `Cc1cc(C(C)(C)C)cc(C)c1CC1=NCCN1`: -8.4% [at 25.6 µM] (inactive).
With `COCCCNC(=S)NC1CC2CCCC(C1)N2Cc1cccs1` (stereo unspecified), the “activity, negative = inhibition” value was 5.68% (inactive).
As for `CCN(CC)C(=O)N[C@H]1C[C@H]2c3cccc4[nH]cc(c34)C[C@@H]2N(C)C1`, the “activity, negative = inhibition” value is -12.5% (inactive).
Take `CC(C)COc1ccc(C2(C#N)CC[N+](C)(C)CC2)cc1`: the “activity, negative = inhibition” value is 17.9% (inactive).
In the case of `CN(C)CCOC(=O)COc1ccc(Cl)cc1`, the AC50 is 10000 nM (active).
As to `C[C@@]12CC[C@H](O[C@@H]3O[C@H](CO)[C@@H](O)[C@H](O)[C@@H]3O)C[C@@H]1CC[C@H]1[C@H]2CC[C@@]2(C)[C@@H](C3=CCOC3=O)CC[C@]12O`, the activity, negative = inhibition was -11.7% [at 11.4 µM] (inactive).
With `O=C(c1cc(=O)[nH]c2ccc(Br)cc12)N1CCC2(CC1)OCCO2`, the “activity, negative = inhibition” value is 7.44% (inactive).
As for `CC(=O)OCC(=O)[C@@H]1CC[C@H]2[C@H]3CC[C@H]4C[C@@H](O)CC[C@]4(C)[C@@H]3C(=O)C[C@@]12C`, the “activity, negative = inhibition” value is -3.59% [at 25.6 µM] (inactive).
As to `CCOCCN1CCC(OC(C)=O)C(C)C1` (stereo unspecified), the “activity, negative = inhibition” value is -3.38% (inactive).
As to `C[C@@H](N)Cn1ccc2cc(F)c(Cl)cc21`, the concentration at half-maximal activity (AC50) is 50.1 nM (active).
